Experimental data taken from ChEMBL document CHEMBL3988442, “University of Dundee, Small-Polar-MMV Screening Library” (2021).
For some assays here: Entries with a potency or affinity are not part of this list.

Experiments:
Set-up in all cases: scale not given: direction of the effect not stated beside the values
[1] = target: Protein translocase subunit SecA (Escherichia coli (strain K12)) (UniProt P10408); experiment: Assay to Identify E. coli SecA ATPase Inhibitors; assay type: functional; details: 30 µM
Sequence of Protein translocase subunit SecA (Escherichia coli (strain K12)) (P10408 whole entry): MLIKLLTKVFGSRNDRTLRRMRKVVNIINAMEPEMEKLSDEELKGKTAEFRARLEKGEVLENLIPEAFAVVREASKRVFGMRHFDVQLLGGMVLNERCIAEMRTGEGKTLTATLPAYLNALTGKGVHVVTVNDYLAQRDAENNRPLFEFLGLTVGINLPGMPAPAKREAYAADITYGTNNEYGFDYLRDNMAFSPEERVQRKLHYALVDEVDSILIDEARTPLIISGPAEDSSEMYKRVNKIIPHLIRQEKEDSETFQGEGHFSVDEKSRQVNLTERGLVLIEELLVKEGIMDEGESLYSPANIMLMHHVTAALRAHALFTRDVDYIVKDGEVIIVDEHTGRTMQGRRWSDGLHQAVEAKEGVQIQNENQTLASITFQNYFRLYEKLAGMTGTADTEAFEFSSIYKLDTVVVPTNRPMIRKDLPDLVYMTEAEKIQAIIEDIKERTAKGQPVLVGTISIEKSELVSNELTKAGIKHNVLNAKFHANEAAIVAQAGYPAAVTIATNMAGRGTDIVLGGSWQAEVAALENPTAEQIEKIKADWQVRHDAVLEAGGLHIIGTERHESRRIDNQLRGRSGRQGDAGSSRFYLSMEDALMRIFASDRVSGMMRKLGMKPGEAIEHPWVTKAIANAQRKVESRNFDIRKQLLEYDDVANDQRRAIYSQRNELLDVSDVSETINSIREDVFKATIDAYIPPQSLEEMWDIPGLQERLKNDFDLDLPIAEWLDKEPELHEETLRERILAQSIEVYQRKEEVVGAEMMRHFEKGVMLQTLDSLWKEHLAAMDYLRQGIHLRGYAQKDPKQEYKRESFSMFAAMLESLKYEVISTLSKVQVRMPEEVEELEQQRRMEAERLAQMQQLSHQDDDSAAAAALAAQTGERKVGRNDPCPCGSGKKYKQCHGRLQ

[2] = target: T1, Ubiquitin-activating enzyme e1, putative (Leishmania donovani (strain BPK282A1)) (UniProt E9BSI1); experiment: Leishmania donovani Ubiquitin Activating Enzyme (LdE1); assay type: functional; details: 30 µM
T1 sequence (whole entry): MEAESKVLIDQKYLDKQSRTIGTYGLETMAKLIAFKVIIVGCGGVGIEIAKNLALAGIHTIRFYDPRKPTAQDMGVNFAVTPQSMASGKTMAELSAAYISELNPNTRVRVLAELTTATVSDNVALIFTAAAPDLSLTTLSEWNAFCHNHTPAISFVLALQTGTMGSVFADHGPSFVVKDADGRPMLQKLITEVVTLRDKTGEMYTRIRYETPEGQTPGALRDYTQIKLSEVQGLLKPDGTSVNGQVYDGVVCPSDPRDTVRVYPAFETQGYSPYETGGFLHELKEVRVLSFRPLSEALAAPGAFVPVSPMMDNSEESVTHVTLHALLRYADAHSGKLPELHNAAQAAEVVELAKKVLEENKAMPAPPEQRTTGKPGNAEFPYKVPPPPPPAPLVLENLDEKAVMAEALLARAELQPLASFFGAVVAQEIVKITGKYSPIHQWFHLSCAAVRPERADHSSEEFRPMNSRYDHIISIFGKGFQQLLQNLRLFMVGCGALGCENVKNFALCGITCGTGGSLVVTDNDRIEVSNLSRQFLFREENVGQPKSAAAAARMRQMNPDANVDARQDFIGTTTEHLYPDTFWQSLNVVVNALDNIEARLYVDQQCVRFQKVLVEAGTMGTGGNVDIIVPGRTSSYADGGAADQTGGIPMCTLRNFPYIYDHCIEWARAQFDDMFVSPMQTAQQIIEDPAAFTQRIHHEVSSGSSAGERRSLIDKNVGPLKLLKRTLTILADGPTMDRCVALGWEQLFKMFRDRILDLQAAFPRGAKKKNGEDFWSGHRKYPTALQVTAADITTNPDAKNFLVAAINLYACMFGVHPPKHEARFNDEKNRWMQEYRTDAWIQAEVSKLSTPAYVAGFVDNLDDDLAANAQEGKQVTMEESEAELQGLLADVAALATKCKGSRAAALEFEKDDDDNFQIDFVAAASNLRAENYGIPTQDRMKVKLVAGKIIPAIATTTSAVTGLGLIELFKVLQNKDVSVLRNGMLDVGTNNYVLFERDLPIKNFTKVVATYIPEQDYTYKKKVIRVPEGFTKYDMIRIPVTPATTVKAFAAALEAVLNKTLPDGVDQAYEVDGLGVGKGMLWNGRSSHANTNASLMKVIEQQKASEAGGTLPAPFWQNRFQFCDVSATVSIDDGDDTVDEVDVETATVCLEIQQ

[3] = target: AMP-activated protein kinase, AMPK (Homo sapiens) (UniProt P54646+O43741+P54619+Q9UGJ0+Q9Y478+Q13131+Q9UGI9); experiment: AMP-dependent Kinase enzyme assay. An in vitro enzyme assay that detects ADP turnover that is directly proportional to AMPK activity. This uses naive AMPK that is activated during the assay with MK-8722; assay type: functional; details: 30 µM
[4] = target: Sialic acid-binding Ig-like lectin 9 (Homo sapiens) (UniProt Q9Y336); experiment: Hs-Siglec9 ALPHAscreen SOP 20170721; details: 10 µM
Sequence of Sialic acid-binding Ig-like lectin 9 (Homo sapiens) (Q9Y336 whole entry): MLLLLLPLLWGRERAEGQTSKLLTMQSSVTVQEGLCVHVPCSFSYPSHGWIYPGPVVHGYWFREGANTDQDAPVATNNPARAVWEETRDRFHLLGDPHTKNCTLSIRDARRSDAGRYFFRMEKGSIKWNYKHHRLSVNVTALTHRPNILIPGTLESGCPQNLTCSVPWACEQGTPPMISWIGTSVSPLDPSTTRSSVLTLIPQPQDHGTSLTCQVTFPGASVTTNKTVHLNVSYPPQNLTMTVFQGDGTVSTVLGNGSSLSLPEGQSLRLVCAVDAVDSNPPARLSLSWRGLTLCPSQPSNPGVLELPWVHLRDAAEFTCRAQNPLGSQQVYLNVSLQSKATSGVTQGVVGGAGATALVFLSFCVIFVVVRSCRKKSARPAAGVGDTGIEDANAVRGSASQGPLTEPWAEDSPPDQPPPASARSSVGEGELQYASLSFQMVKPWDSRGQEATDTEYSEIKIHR

Trypanosoma cruzi = experiment: Trypanosoma cruzi phosphomannomutase and mannose-1-phosphate guanylyltransferase assay; assay type: functional; details: 10 µM
[5] = target: T2, Arginase-2, mitochondrial (Homo sapiens) (UniProt P78540); experiment: in vitro enzyme assay to detect the production of urea directly proportional to the activity of Arginase II; assay type: functional; details: 33.3 µM; further: in the data most compounds retested in dose-response had high values
T2 sequence (whole entry): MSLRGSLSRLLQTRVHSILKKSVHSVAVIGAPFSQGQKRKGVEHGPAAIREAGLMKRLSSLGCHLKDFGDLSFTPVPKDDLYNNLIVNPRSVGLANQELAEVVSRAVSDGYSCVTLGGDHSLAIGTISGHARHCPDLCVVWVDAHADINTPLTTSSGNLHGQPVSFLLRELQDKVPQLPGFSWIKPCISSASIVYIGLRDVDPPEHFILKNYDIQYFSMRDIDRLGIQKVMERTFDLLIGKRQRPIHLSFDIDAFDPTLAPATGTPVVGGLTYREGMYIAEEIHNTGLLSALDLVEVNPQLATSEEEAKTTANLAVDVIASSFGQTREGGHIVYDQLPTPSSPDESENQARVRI

[6] = target: T3, Proteasome subunit beta (Trypanosoma cruzi) (UniProt O96673); experiment: Trypanosoma cruzi proteasome chymotrypsin-like activity (TcProtChymo) assay.; further: in the data most compounds retested in dose-response had high values; assay type: functional; details: 9.37 µM
T3 sequence (whole entry): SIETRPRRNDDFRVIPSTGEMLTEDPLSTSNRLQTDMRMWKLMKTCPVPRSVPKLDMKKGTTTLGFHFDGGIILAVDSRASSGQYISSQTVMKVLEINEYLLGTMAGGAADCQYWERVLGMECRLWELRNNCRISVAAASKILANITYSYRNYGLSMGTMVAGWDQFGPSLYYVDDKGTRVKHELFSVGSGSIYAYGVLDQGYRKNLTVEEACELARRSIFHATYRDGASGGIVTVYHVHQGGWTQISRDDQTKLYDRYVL

Homo sapiens = species: Homo sapiens; experiment: To identify inhibition of the IFN signalling (Jak-Stat) pathway via expression of an eGFP reporter gene under the control of an IFN-stimulated response element (ISRE) containing MxA promoter.; assay type: functional; details: 30 µM
[7] = target: T4, Tyrosyl-tRNA synthetase, putative (Trypanosoma cruzi (strain CL Brener)) (UniProt Q4DSP6); experiment: Trypanosoma cruzi tyrosyl tRNA synthetase (TcYRS) _High Tyrosine SOP; assay type: functional; details: 30 µM; further: in the data most compounds retested in dose-response had high values
T4 sequence (whole entry): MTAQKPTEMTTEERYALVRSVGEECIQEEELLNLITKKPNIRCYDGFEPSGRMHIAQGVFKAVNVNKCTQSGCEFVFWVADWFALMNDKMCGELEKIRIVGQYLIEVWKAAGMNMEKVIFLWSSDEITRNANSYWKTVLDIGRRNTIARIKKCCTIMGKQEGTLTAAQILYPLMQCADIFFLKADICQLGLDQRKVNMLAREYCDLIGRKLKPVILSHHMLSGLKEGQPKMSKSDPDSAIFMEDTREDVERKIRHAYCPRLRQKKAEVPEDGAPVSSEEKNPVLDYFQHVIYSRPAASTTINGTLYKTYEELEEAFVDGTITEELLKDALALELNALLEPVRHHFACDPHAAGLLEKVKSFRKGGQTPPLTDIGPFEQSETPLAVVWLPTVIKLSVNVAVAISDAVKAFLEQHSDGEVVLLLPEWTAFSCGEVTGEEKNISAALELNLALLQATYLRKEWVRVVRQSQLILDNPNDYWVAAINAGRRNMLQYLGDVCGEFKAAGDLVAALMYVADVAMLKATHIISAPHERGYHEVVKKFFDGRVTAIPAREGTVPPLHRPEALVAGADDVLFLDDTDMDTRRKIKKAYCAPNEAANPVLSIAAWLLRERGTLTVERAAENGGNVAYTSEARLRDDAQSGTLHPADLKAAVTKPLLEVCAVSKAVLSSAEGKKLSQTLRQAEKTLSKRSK

[8] = target: T4, Tyrosyl-tRNA synthetase, putative (Trypanosoma cruzi (strain CL Brener)); experiment: Trypanosoma cruzi tyrosyl tRNA synthetase (TcYRS) SOP; assay type: functional; details: 30 µM
[9] = target: Chromo domain-containing protein 1 (Saccharomyces cerevisiae (strain ATCC 204508 / S288c) (Baker's yeast)) (UniProt P32657); experiment: ScCHD-1 Enzyme Inhibition Assay; assay type: functional; details: 30 µM; further: in the data most compounds retested in dose-response had high values
Sequence of Chromo domain-containing protein 1 (Saccharomyces cerevisiae (strain ATCC 204508 / S288c) (Baker's yeast)) (P32657 whole entry, the tested form may be a part): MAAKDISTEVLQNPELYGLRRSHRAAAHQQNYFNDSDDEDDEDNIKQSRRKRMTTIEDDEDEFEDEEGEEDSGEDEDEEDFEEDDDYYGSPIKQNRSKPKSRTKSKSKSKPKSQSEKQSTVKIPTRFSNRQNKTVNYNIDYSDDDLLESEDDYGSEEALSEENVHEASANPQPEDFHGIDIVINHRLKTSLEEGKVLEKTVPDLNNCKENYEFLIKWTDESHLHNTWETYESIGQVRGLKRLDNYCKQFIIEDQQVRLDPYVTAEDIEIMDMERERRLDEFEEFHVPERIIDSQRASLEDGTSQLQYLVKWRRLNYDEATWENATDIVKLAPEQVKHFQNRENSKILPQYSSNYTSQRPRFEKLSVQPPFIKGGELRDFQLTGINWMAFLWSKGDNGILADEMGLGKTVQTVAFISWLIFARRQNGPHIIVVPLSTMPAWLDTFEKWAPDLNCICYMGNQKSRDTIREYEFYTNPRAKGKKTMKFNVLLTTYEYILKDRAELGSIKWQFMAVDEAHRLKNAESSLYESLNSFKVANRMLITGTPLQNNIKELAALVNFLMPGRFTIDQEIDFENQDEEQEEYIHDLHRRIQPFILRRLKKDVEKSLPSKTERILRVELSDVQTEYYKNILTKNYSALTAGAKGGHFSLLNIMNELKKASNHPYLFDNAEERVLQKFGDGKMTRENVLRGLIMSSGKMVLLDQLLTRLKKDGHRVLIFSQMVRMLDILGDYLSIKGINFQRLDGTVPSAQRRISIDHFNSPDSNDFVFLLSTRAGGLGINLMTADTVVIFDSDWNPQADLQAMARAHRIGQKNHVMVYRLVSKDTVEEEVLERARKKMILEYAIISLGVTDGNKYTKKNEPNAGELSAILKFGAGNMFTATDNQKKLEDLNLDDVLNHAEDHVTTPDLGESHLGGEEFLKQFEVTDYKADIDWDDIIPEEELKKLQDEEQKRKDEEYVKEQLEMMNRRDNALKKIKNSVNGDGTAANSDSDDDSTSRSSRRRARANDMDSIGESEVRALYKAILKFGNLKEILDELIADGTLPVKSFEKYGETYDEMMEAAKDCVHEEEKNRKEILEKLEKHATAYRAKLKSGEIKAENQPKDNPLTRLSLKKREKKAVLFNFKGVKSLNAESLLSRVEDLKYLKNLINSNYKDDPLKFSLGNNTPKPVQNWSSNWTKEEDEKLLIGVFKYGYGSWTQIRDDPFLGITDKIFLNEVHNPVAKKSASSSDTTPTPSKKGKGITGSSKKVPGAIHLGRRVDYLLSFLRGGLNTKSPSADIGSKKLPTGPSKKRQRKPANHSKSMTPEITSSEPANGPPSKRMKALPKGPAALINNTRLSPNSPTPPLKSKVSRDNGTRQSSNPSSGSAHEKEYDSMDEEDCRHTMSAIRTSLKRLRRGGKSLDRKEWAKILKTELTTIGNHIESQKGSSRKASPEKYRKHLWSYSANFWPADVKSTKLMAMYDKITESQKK

| SMILES | Percent Effect [1] | Percent Effect [2] | Percent Effect [3] | Percent Effect [4] | Percent Effect (Trypanosoma cruzi) | Percent Effect [5] | Percent Effect [6] | Percent Effect (Homo sapiens) | Percent Effect [7] | Percent Effect [8] | Percent Effect [9] |
| --- | --- | --- | --- | --- | --- | --- | --- | --- | --- | --- | --- |
| O=C(Cn1cc(C(=O)O)ccc1=O)Nc1ccc(F)cc1Cl | -1.48% | 14.7% | 2.96% | 5.48% | 1.18% | -12.2% | 11.5% | -15% | 6.35% | 5.13% | -9.34% |
| CCNC(=O)Nc1ccc2c(ccn2CC(=O)N(CC)CC)c1 | -2.78% | 18.4% | -2.69% | 1.44% | -0.188% | -4.6% | 12.5% | 19.9% | 9.31% | 17.1% | -6.24% |
| Cc1nc(CN2CCc3nn(C(C)C)c(=O)cc3C2)oc1C | -3.86% | -2.63% | -91.7% | 5.18% | -3.83% | 6.83% | 10.4% | -4.72% | -3.45% | -8.64% | 2.02% |
| Cc1cc(C)cc(OCCC(=O)N2CCCC(n3cncn3)C2)c1 (stereo unspecified) | -0.911% | -8.11% | 0.29% | 4.17% | 8.08% | -5.73% | -5.21% | 4.81% | 0% | 3.66% | 1.95% |
| COc1ccc(CN(C)C(=O)CCc2c(C)nc(C)[nH]c2=O)cc1OC | -2.11% | 6.94% | -3.92% | 5.86% | 5.15% | 0% | 20.2% | -1.63% | 7.37% | 12.8% | -3.31% |
| CNC(=O)NC(=O)CN1CCC(c2c[nH]c3ccc(OC)cc23)CC1 | -5.27% | 10.7% | -5.74% | 22.2% | 0.292% | 4.69% | 12.4% | 7.02% | 9.29% | 18.5% | -8.18% |
| CCn1cc2c(n1)CN(Cc1ccncc1)CC2COCC1CC1 (stereo unspecified) | -3.54% | 10.7% | 12.3% | 6.03% | -1.97% | -0.699% | 10.7% | 4.31% | 6.38% | 11.5% | -6.9% |
| c1ncn(CC2CCCCN2Cc2csc(C3CCCC3)n2)n1 (stereo unspecified) | -2.71% | -5.2% | -0.0278% | 1.89% | 9.55% | -1.42% | 6.93% | 11.4% | 10.7% | 19.5% | 66.7% |
| COC[C@@]12CCO[C@@H]1CCN(Cc1ccccc1F)C2 | -2.12% | 11% | -5.09% | 8.1% | 5.75% | -2.79% | 10.5% | 3.87% | 4.17% | 8.64% | -4.87% |
| COc1cccc(N2CCN(CC(O)c3ccc(C)cc3)CC2)c1 (stereo unspecified) | -1.61% | 21.1% | -2.12% | -9.96% | 0.292% | 0% | 17% | 3.85% | 5.32% | 20.8% | 21% |
| Cn1cccc1CN1CCC2(CCCN(C(=O)c3cnccn3)C2)C1 (stereo unspecified) | 0.875% | 7.79% | -0.756% | -13.7% | -10.8% | 11% | 14.4% | 29.7% | -2.12% | -1.28% | -9.31% |
| CN(Cc1ccc(Cl)s1)C(=O)NCc1nnc2n1CCC2 | -2.21% | 21.1% | 2.58% | -10.7% | 4.2% | -3.96% | 7.87% | 0.395% | 6.4% | 18.5% | -7.27% |
| CC(C)(C)C(=O)NCCn1ccc(-c2ccncc2)n1 | -2.96% | 2.74% | -5.12% | 4.58% | 3.33% | 11.4% | 9.23% | 21.9% | 1.07% | 2.5% | -2.64% |
| O=C(Cn1cc(I)cn1)N1CCCC1 | 0.0934% | -1.33% | -2.19% | 10.5% | 2.55% | -2.64% | 7.02% | 20.5% | 5.29% | 5.13% | -2.75% |
| CN(Cc1nccs1)c1nc(-c2ccccn2)nc2c1CCNCC2 | -3.65% | -1.39% | -0.513% | -2.23% | 4.57% | -2.21% | 8.95% | 11.4% | 10.5% | 12.8% | -1.22% |
| O=C1COC2(CCN(Cc3ccccn3)CC2)CN1CC1CC1 | 0.889% | 2.6% | 17.2% | 2.67% | -4.83% | -1.94% | -3.13% | 9.22% | 1.06% | 3.85% | -1.35% |
